A number with no mark means an inactive call.
Test system: Vero E6 infected with SARS-CoV-2
Experiment: inhibition of SARS-CoV-2 cytopathic effect; higher = more antiviral protection, active = above 15
Settings: 48 h

SMILES	inhibition of SARS-CoV-2 cytopathic effect (1 nM) [%]	inhibition of SARS-CoV-2 cytopathic effect (8.33 nM) [%]	inhibition of SARS-CoV-2 cytopathic effect (100 nM) [%]	inhibition of SARS-CoV-2 cytopathic effect (833.33 nM)	inhibition of SARS-CoV-2 cytopathic effect (10000 nM)
O=C(N[C@@H]1Cc2ccccc2N(C[C@@H](O)CO)C1=O)c1cc2cc(Cl)sc2[nH]1	-0.59	-0.92	-2.86	-2.28%	-3.46%
CCc1ccc(/C=C2/SC(=S)NC2=O)cc1	-2.34	-6.5	-4.03	3.21%	1.11%
CCOc1cn(-c2ccc(F)cc2C)nc1C(=O)Nc1ccc(Oc2ccnc3cc(OC)c(OC)cc23)c(F)c1	-0.58	-1.4	-1.89	0.24%	-1.4%
C[C@@H]1COC(Nc2ccc3ncnc(Nc4ccc(OCc5nccs5)c(Cl)c4)c3c2)=N1	2.68	1.86	-0.65	-3.55%	-4.19%
O=C1CS[C@@H](c2ccccc2Cl)c2cc(Cl)ccc2N1 (racemic)	1.66	-2.6	-1.47	5.44%	7.2%
c1cnc(SCc2cccnc2)nc1 [tasuldine]	1.94	1.66	0.38	0.69%	1.89%
CCOC(=O)C1=C(C)NC(C)=C(C(=O)OCC)C1c1ccccc1/C=C/C(=O)OC(C)(C)C [lacidipine]	2.1	-0.72	0.07	3.01%	3.85%
CC(=O)N[C@@H](CC(C)C)C(=O)O [acetyl-l-leucine]	1.37	-0.18	-0.14	-1.79%	-0.49%
COc1ccc(-c2cc(=S)ss2)cc1 [anethole-trithione]	1.7	-0.29	1.29	-1.2%	2.76%
COc1ccc2cc1Oc1ccc(cc1)C[C@H]1c3cc(c(OC)cc3CCN1C)Oc1c(OC)c(OC)cc3c1[C@H](C2)N(C)CC3 [tetrandrine]	-2.72	-0.14	-1.04	-2.19%	69.3% (active)
CCN(CC)C(=S)SSC(=S)N(CC)CC [disulfiram]	1.63	1.79	1.68	26.5% (active)	13.2%
C/C=C1/[C@H](O[C@@H]2O[C@H](CO)[C@@H](O)[C@H](O)[C@H]2O)OC=C(C(=O)OC)[C@H]1CC(=O)OCCc1ccc(O)c(O)c1 [oleuropein]	0.9	-0.2	-0.09	0.43%	0.52%
O=C(NOCC1CC1)c1ccc(F)c(F)c1Nc1ccc(I)cc1Cl	-1.59	-0.84	-7.28	-6.38%	-13.8%
C[C@]12C=CC(=O)C=C1CC[C@@H]1[C@@H]2[C@@H](O)C[C@@]2(C)[C@H]1CC[C@]2(O)C(=O)COC(=O)CCC(=O)O [prednisolone-hemisuccinate]	-1.49	0.74	3.44	3.76%	1.85%
Nc1ncnc2c1ncn2CCOCP(=O)(O)O [adefovir]	6.28	4.07	2.27	0.75%	2.85%
COc1cc2c(NC3CCN(C(C)C)CC3)nc(C3CCCCC3)nc2cc1OCCCN1CCCC1	0.58	-2.43	-1.38	-2.98%	59.6% (active)
CCCCCCCCCCCCCCCC[N+](C)(C)Cc1ccccc1 [benzyldimethylhexadecylammonium]	2.1	0.11	-1.57	-0.97%	-13.2%
CCN(CC)C(=O)c1ccc(C2=CC3(CCNCC3)Oc3cccc(O)c32)cc1	-0.93	-0.47	-4.19	-2.26%	-2.32%
C[C@H](N)Cn1ccc2cc(F)c(Cl)cc21	1.25	4.09	1.91	-2.16%	-0.64%
COC(=O)[C@@H](N)CS [mecysteine]	2.04	-0.66	-0.44	2.25%	2.07%

SMILES	inhibition of SARS-CoV-2 cytopathic effect (1 nM) [%]	inhibition of SARS-CoV-2 cytopathic effect (8.33 nM) [%]	inhibition of SARS-CoV-2 cytopathic effect (100 nM) [%]	inhibition of SARS-CoV-2 cytopathic effect (833.33 nM)	inhibition of SARS-CoV-2 cytopathic effect (10000 nM)
C[C@H](Nc1cc(NS(=O)(=O)N2CCC2)nc(SCc2cccc(F)c2F)n1)[C@@H](O)CO	3.09	1.5	0.2	0.91%	2.14%
CN(C)CCC=C1c2ccccc2C=Cc2ccccc21 [cyclobenzaprine]	0.3	6.56	3.92	-1.83%	-6.67%
CCCCCCCCCCCCCCCCCCCCCC(=O)Nc1ccn([C@@H]2O[C@H](CO)[C@@H](O)[C@@H]2O)c(=O)n1 [enocitabine]	-3	-4.05	-1.69	-5.11%	-4.84%
FC(F)(F)c1ccc(CNc2ccc(Cc3c[nH]c4ncc(Cl)cc34)cn2)cn1 [pexidartinib]	0.78	3.65	0.98	0.96%	11.6%
CCOC(=O)C1=C(C)NC(C)=C(C(=O)OC)[C@@H]1c1cccc([N+](=O)[O-])c1 (racemic) [nitrendipine]	1.59	0.33	-3.74	-0.45%	4.26%
CO/N=C1\CN(c2nc3c(cc2F)c(=O)c(C(=O)O)cn3C2CC2)CC1CN (stereo not given) [gemifloxacin]	-4.74	-3.09	0.76	1.02%	5.76%
O=C1C=CC(=O)C2=C1C1c3ccccc3C2c2ccccc21	1.05	0.78	-0.03	2.43%	5.57%
C/C(=C\CNc1ncnc2[nH]cnc12)CO [zeatin]	-3.72	-2.49	-0.97	0.86%	-1.15%
CN1Cc2c(C(=O)OC(C)(C)C)ncn2-c2ccsc2C1=O	2.57	3.55	1.79	1.66%	-0.64%
NC(=O)CN1CCCC1=O [piracetam]	0.23	-1.52	3.28	-1.35%	-0.57%
C[n+]1c2cc(N)ccc2cc2ccc(N)cc21.Nc1ccc2cc3ccc(N)cc3nc2c1 [acriflavine]	2.32	1.62	1.04	-1.18%	-12.9%
COc1cc2ncnc(Sc3nnc(C)s3)c2cc1OC	-1.42	0.72	3.01	1.54%	24.4% (active)
COc1cc2c(cc1F)C(c1ccccc1Cl)=Nc1c(n[nH]c1C)N2	1.86	1.62	-1.34	2.98%	2.4%
Cc1ccc(Cl)cc1N(CC(=O)Nc1c(F)cccc1F)S(C)(=O)=O	2.5	-2.01	-1.24	0.27%	-0.21%
CCCN(CCC)C(=O)C1=Cc2ccc(-c3ccc(C(=O)N4CCCC4)cc3)cc2N=C(N)C1 [motolimod]	0.77	0.05	1.88	1.37%	-1.01%
COc1cc(N)c(Cl)cc1C(=O)NC1CN2CCC1CC2 (stereo not given) [zacopride]	0.12	-0.23	-1.28	-2.33%	-4.26%
CC(C)n1nc(C#Cc2ccccc2)c2c(N)ncnc21	0.9	-1.43	-4.23	0.67%	3.02%
CNC(=O)[C@H](Cc1c[nH]c2ccccc12)NC(=O)[C@@H](CC(=O)NO)CC(C)C [ilomastat]	3.69	1.87	-1.16	2.15%	-0.18%
CCCCOCCOc1nc(-c2ccc(C(=O)O)c(F)c2)sc1C	-0.86	-0.63	-1.87	-1.76%	2.1%
C=C[C@]1(C)C[C@@H](OC(=O)CS[C@@H]2C[C@H]3CC[C@@H](C2)N3C)[C@]2(C)[C@H](C)CC[C@]3(CCC(=O)[C@H]32)[C@@H](C)[C@@H]1O [retapamulin]	-0.46	2.42	1.21	1.93%	-0.87%

From the supplement of paper PMC13380429
